Bioassay records deposited in PubChem by National Center for Advancing Translational Sciences (NCATS).
Tau ThT inhib: qHTS for Inhibitors of Tau Fibril Formation, Thioflavin T Binding. Microtubule-associated protein tau (Homo sapiens), P10636. recombinant tau K18 P301L, heparin-induced fibrillization, ThT fluorescence. Potency, µM (highest dose often 57.4 µM), inactives show top-dose activity, negative = inhibition, actives largely listed as inhibitors. hit rate 2.1% among 270,000. AID 1460, 2008; further: nearly all actives have a fitted effect of over 55% in size
Target sequence (P10636 561-689 P618L limits assumed): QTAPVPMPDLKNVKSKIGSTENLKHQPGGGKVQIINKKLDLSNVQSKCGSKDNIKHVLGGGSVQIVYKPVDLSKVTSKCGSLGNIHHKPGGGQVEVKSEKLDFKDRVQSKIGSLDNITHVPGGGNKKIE
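Tau K18 P301L fragment (15 uM unlabeled plus 0.24 uM Alexa 594-labeled) in 100 mM sodium acetate pH 7 with compound, fibrillization induced by 20 uM heparin for 6 hr at 37 C. Thioflavin T (30 uM) added, fluorescence read after 1 hr (ex 450, em 510 nm).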
Sfp inh: qHTS Assay for Inhibitors of Bacillus subtilis Sfp phosphopantetheinyl transferase (PPTase); 4'-phosphopantetheinyl transferase ffp (Bacillus subtilis), Q9F4F7; Biochemical Sfp PPTase activity, qHTS; Potency, µM, inactives show largest response in the series, negative = inhibition, most hits filed as inhibitors; hit rate 3.5% among 310,000; AID 1490, 2009;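 further: the enzyme is Sfp with the accession as filed and its product quenches rhodamine fluorescence; 0% = enzyme reaction without inhibitor and -100% = no enzyme wells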
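After 15 min at room temperature with compound, 15 nM Sfp received 5 uM rhodamine-CoA plus 12.5 uM BHQ-2-ybbR (50 mM Hepes pH 7.6, 10 mM MgCl2). Rate came from the fluorescence difference over 30 min, ex 525/em 598 nm.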
PLK1 PBD inh: qHTS for Inhibitors of PLK1-PDB (polo-like kinase 1 - polo-box domain): Primary Screen; Serine/threonine-protein kinase PLK1 (Homo sapiens), P53350; Plk1 PBD binding of FITC phosphopeptide, fluorescence polarization; Potency, µM, inactives show max response, negative = inhibition, most hits filed as inhibitors; hit rate 2.8% among 360,000; further: series mostly up to about 57 µM; nearly all actives have a fitted effect of over 65% in size
VDR inh: Inhibitors of the vitamin D receptor (VDR): qHTS; VDR-SRC2-3 peptide fluorescence polarization, 2 h; Potency, µM, inactives show max response, negative = inhibition, actives largely listed as inhibitors; Vitamin D3 receptor (Homo sapiens), P11473; hit rate 0.93% among 400,000
Target sequence (P11473 whole entry, looked up): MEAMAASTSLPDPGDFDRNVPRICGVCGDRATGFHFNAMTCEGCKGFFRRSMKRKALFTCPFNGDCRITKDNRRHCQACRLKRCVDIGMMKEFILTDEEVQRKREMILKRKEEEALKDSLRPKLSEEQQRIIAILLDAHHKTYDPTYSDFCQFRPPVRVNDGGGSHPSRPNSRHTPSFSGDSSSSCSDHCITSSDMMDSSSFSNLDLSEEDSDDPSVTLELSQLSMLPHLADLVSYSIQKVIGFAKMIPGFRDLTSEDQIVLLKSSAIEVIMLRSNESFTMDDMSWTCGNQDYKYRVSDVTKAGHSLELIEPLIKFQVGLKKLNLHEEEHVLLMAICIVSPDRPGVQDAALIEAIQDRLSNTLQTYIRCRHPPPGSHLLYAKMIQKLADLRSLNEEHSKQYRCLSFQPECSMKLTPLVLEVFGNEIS
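The screen uses fluorescence polarization to detect compounds that interfere with recruitment of the SRC2-3 coactivator peptide to VDR; plates are read after 2 h at room temperature.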
Tau FP inhib: qHTS for Inhibitors of Tau Fibril Formation, Fluorescence Polarization. K18 P301L tau heparin fibrillization, Alexa594 FP, 6 h. Potency, µM (series often up to 57.7 µM), inactives show at the highest dose activity, negative = inhibition, usual class: inhibitors. hit rate 0.39% among 280,000. AID 1468, 2008; further: nearly all actives have a fitted effect of over 55% in size
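Steps: dispense K18 P301L tau (15 uM plus 0.24 uM Alexa 594 tracer, final) in pH 7 sodium acetate; add compound; add heparin (20 uM final); incubate 6 hr, 37 C; add ThT (30 uM final); after 1 hr ambient, read FP.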
Tau fluor counter: Counterscreen qHTS for Inhibitors of Tau Fibril Formation, Fluorescence Polarization; tau K18 P301L (four-repeat tau fragment) Alexa594 fluorescence, heparin fibrillization; Potency, µM (series often up to 57.7 µM), inactives show at the highest dose activity change, negative = decrease; hit rate 0.93% among 280,000; further: nearly all actives have a fitted effect of over 55% in size
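Human K18 P301L tau (15 uM unlabeled plus 0.24 uM Alexa 594-labeled, final) in 100 mM sodium acetate pH 7 was mixed with compound and 20 uM heparin and incubated 6 hr at 37 C.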
Numbers without * were called inactive; ? = inconclusive; · = no result given; [ ] = dose if it differs, or a comment. Shown are actives, neighbours in structure and some others; about 6% of the full set was active somewhere. The call rests on the fitted dose curve; in most records, active means well fitted curve in the direction sought with a large enough effect; inconclusive means small, poorly fitted or top-dose-only effect, or another doubt; inactive means no such curve, though single readings can be large; an effect the other way counts as inactive or inconclusive. Unless noted, on the % scale 0 is the no-effect control and ±100 the full control effect; potency means the concentration at half of the fitted maximal effect.

SMILES	Tau ThT inhib	Sfp inh	PLK1 PBD inh	VDR inh	Tau FP inhib	Tau fluor counter
Cc1cc(NC(=O)C2CCCN(S(=O)(=O)c3cn(C)cn3)C2)ccc1Br (centres undefined)	1.2%	·	·	9.0%	6.6%	-2.1%
Cc1ccc(/C=C/C(=O)Nn2cnnc2)cc1	14.1µM*	19.6%	-4.3%	-0.4%	?	-15.0%
C=CCc1cccc(/C=N/NC(=O)CCCNc2ccc(C)cc2)c1O	?	22.5%	11.7%	-18.5%	11.3%	11.2µM*[quencher]
COc1cccc(C2=NOC(C(=O)NCc3ccccn3)C2)c1 (centres undefined)	-6.9%	13.0%	0.1%	7.4%	-5.7%	-3.1%
O=C(NCc1ccccc1Cl)c1cnc2sc(N3CCCCC3)nn2c1=O	1.9%	·	·	6.3%	-12.6%	-13.8%
O=C1C=CC(=O)N1Cc1ccccc1	·	17.8µM*	4.74µM*	15.8µM*	·	·
COc1ccc(N=Nc2ccc(N)nc2N)cc1	2.51µM*	-11.7%	-6.3%	8.8%	?	?
C=CCc1cccc(/C=N/NC(=O)CNc2ccccc2OC)c1O	?	20.7%	-5.1%	23.8%	?	15.8µM*[quencher]
O=C(NCC1CCCO1)c1onc(CSc2ccccc2)c1C(=O)O (centres undefined)	-1.7%	5.3%	-0.4%	18.1%	-3.1%	1.9%
COC(=O)c1c(SCC(=O)Nc2cc(F)ccc2F)[nH]c2ccc(C)cc2c1=O	7.08µM*	·	·	6.7%	-2.7%	?
CC1Cc2cc(S(=O)(=O)CCC(=O)Nc3cccc(F)c3)ccc2N1C(=O)C1CC1 (centres undefined)	1.4%	·	·	-4.4%	0.1%	-8.6%
C=CCOC(=O)C(=O)/C=C/c1coc2ccccc2c1=O	-14.6%	44.7µM*	?	14.1µM*	?	10.8%
CO/C=C\C=C/c1nnn(-c2ccc(Cl)cc2)n1	-15.3%	4.47µM*	?	?	8.0%	12.4%
CCOc1ccc(N=Nc2c(C)noc2C)cc1	15.8µM*	-2.4%	2.3%	3.4%	-11.3%	-23.1%
O=c1c(-c2cccs2)nc2cnc(N3CCNCC3)nc2n1Cc1cccs1	·	17.8µM*	·	103.7%	·	·
NC(=O)c1ccc(-c2ccc(Br)cc2)o1	3.8%	-11.2%	-6.6%	1.8%	-3.7%	-1.7%
CCC(Cn1nnc2ccccc2c1=O)NC(=O)Nc1cc(Cl)ccc1OC (centres undefined)	-9.6%	·	·	2.6%	-12.7%	-28.4%
COc1ccccc1-c1ccc(=O)n(CC(=O)NC2CCc3ccccc32)n1 (centres undefined)	-17.4%	35.5µM*	-10.7%	0.2%	-4.9%[2.34 µM]	-1.8%
CC(C)(C)OC(=O)N1CCC(c2c(C(=O)NCc3ccco3)cnn2-c2ccc(F)cc2)CC1	-16.9%	·	·	-9.0%	-4.5%	-9.4%
O=C(NNc1nc2c(F)cc(F)cc2s1)C1COc2ccccc2O1 (centres undefined)	-7.7%	12.0%	-3.7%	?	-0.1%	-5.8%
COc1cc(NC(=O)c2ccc(COCC(F)(F)F)cc2)cc(OC)c1OC	-16.8%	11.4%	4.74µM*	-17.0%	0.6%	-20.8%
CCCn1c(SCC(=O)Nc2ccc(S(=O)(=O)N3CCOCC3)cc2)n[nH]c1=O	·	·	-9.9%	·	·	·
CC1(C)CC(=O)C2=C(C1)N(Cc1cccnc1)C(=O)C2(NC(=O)c1cccnc1)C(F)(F)F (centres undefined)	2.3%	31.8%	-5.8%	-0.5%	-3.9%	-2.7%
CNc1ncncc1-c1ccccc1C	·	12.3%	·	70.8µM*	·	·
CCOC(=O)CSc1n[nH]c(NC(=O)NC(C)C)n1	0.5%	5.1%	-3.4%	-12.5%	-0.9%	-0.2%
SMILES	Tau ThT inhib	Sfp inh	PLK1 PBD inh	VDR inh	Tau FP inhib	Tau fluor counter
COc1ccc(CCn2c(O)cc3nn(-c4nc5ccccc5s4)c(=O)c-3c2C)cc1	17.8µM*	-4.1%	-24.6%	-5.0%	-5.6%	?
Cc1ccc(-c2nnc(Nc3ccc(S(N)(=O)=O)cc3)c3ccccc23)cc1S(=O)(=O)N1CCCCC1	5.5%	·	·	3.8%	?	-21.6%
Cc1nnc(N2C(=O)C(O)=C(C(=O)c3ccco3)C2c2ccc(F)cc2)s1 (centres undefined)	?	-12.2%	-24.4%	-19.8%	-6.4%	-6.2%
Cc1ccc(OCCOCCn2ccnc2)c(Br)c1	-4.6%	79.4µM*	-5.3%	0.6%	3.7%	-2.5%
COc1ccc(C(c2c(C)[nH]n(-c3ccccc3)c2=O)c2c(C)[nH]n(-c3ccccc3)c2=O)cc1OC	?	0.6%	2.67µM*	-7.8%	-2.5%	-14.2%
O=C(NCCc1ccccc1)C1CCCN1C(=O)Nc1ccc(F)cc1 (centres undefined)	-5.0%	?	18.9µM*	-31.6%	-4.8%	-4.6%
N=c1c(S(=O)(=O)c2ccccc2)cc2c(=O)n3ccccc3nc2n1C1CCCCC1	·	·	21.2µM*	-25.5%	·	·
CCN(CC)c1ccc(/C=N\NC(N)=O)cc1	?	-7.6%	-11.1%	-1.5%	11.6%	-8.5%
COC(=O)c1sccc1NC(=O)c1ccc2c(c1)OCO2	2.3%	17.1%	-4.7%	0.8%	-5.4%	-11.4%
Cc1ccc(CNC(=O)c2ccc(OCC(C)C)cc2)n1C	·	3.3%	-20.9%	24.9%	·	·
CCc1c(C)sc(NC(=O)c2cc(C)no2)c1C#N	?	?	29.9µM*	-22.7%	8.6%	-12.0%
Cc1cc(/C=C2/C(=N)N3C(=NC2=O)SN=C3S(C)(=O)=O)c(C)n1-c1ccc(F)cc1	-22.0%	-12.9%	?	-3.2%	9.8%	-1.0%
CC1=C(C(=O)Nc2ccccc2)C2(CCCCC2)C(C#N)=C(SCC(N)=O)N1	-12.3%	10.0%	3.36µM*	?	0.0%	-17.1%
CCOc1ccccc1NC(=O)c1nn(-c2ccc(C)cc2)c(=O)n(C)c1=O	6.4%	·	·	2.3%	2.2%	8.6%
CCc1nnc(NC(=O)CSc2nc3c(cc2C#N)CCCC3)s1	3.16µM*	10.6%	-2.4%	6.9%	1.1%	-19.0%
COC(=O)CCN1CCC2CC1c1cc(N3CCCCC3)ccc12 (centres undefined)	·	·	-15.3%	·	·	·
COC(=O)/C(C#N)=C/c1ccc(N2CCOCC2)c([N+](=O)[O-])c1	-14.3%	-1.0%	-9.9%	5.7%	3.0%	-2.1%
